USP1 inh: Inhibitors of USP1/UAF1: Primary Screen; Potency, µM (titrated, usually from 57.1 µM), inactives show at the highest dose activity change, negative = inhibition, usual class: inhibitors; recombinant USP1/UAF1, Ub-Rhodamine cleavage fluorescence; 390,000 compounds, 0.23% hits; AID 743255, 2014; Ubiquitin carboxyl-terminal hydrolase 1 (Homo sapiens), O94782; also: potency is read from the fitted curve at half-maximal effect; nearly all actives have a fitted effect of over 60% in size
Target sequence (O94782 whole entry, looked up): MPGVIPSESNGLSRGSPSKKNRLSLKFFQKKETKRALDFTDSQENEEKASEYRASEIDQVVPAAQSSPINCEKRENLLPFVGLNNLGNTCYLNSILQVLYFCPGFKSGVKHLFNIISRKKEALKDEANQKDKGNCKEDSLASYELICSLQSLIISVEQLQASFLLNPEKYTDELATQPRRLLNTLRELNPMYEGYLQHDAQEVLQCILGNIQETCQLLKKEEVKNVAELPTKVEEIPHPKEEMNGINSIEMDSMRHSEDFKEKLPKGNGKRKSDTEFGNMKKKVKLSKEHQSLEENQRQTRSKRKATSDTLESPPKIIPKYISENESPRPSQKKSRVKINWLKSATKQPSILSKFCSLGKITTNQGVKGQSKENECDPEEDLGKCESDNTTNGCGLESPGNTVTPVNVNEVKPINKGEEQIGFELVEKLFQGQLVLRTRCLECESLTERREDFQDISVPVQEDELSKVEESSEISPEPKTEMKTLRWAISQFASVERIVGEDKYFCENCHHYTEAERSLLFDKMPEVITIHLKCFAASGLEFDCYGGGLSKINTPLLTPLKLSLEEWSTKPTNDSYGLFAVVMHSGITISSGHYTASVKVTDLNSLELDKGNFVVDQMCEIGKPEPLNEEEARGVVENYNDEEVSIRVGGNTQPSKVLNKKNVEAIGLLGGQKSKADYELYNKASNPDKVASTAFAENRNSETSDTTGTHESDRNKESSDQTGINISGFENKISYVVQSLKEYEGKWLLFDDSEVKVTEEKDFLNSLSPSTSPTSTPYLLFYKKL
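USP1/UAF1 complex (1 nM) preincubated 15 min at room temperature with compound, then Ub-Rho substrate (150 nM final) added. Kinetic fluorescence at 480/540 nm over 6 reads at 60 s intervals; 50 mM HEPES pH 7.8, 0.5 mM EDTA, 0.1 mg/ml BSA, 1 mM TCEP, 0.01% Tween-20.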
USP2a inh: qHTS Assay for Inhibitors of Ubiquitin-specific Protease USP2a Using CHOP2 as the Reporter | 330,000 compounds, 0.01% hits | Ubiquitin carboxyl-terminal hydrolase 2 (Homo sapiens), O75604 | Potency, µM (series often up to 38.3 µM), for the others: top-dose activity change, negative = inhibition, usual class: inhibitors | USP2 core, Ub-CHOP2 coupled fluorogenic reporter, 485/531;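 also: potency is read from the fitted curve at half-maximal effect; plate controls were DMSO wells for no effect and full inhibition by NEM control for full effect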
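Cell-free coupled assay: 10nM USP2 core preincubated 30min RT with compound in Tris-HCl pH 8.0/CaCl2/CHAPS buffer, then 25nM Ub-CHOP2 and 25nM reporter substrate; fluorescence (Ex 485/Em 531) read after 60min RT, normalized to NEM inhibition, concentration-response curves fitted.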
PLK1 PBD inh: qHTS for Inhibitors of PLK1-PDB (polo-like kinase 1 - polo-box domain): Primary Screen. 360,000 compounds, 2.8% hits. Plk1 PBD binding of FITC phosphopeptide, fluorescence polarization. Potency, µM, inactives show max response, negative = inhibition, hits mostly inhibitors. Serine/threonine-protein kinase PLK1 (Homo sapiens), P53350; also: potency is read from the fitted curve at half-maximal effect; series mostly up to about 57 µM; nearly all actives have a fitted effect of over 65% in size
GALK inhibitor: qHTS Assay for Inhibitors of Human Galactokinase (GALK). P51570. Purified GALK, Kinase-Glo residual ATP luminescence. Potency, µM (doses to about 57.5 µM), for the others: top-dose activity change, negative = inhibition, hits mostly inhibitors. 270,000 compounds, 0.007% hits; also: potency is read from the fitted curve at half-maximal effect
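Quantitative HTS: GALK 5 nM, ATP 35 uM, galactose 100 uM, 1 h room temperature, then luciferase-based ATP detection.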
Coupling enz: qHTS Assay for Inhibitors of Fructose-1,6-bisphosphate Aldolase from Giardia Lamblia: Coupling assay counterscreen; coupling enzyme system counterscreen, AmpLite Red fluorescence; activity change, negative = inhibition, % at 58.2 µM, hits read low; 290,000 compounds, 0.67% hits; in the data active = activity change below about -30%
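Activity here indicates interference with the coupling reaction, not aldolase inhibition. Compounds at 57.5 uM final met coupling enzymes for 10 min at RT; substrate and AmpLite Red detection followed, with a 525/598 nm fluorescence read after 20 min.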
VDR inhibitor: Inhibitors of the vitamin D receptor (VDR): qHTS; Potency, µM, for the others: max response, negative = inhibition, most hits filed as inhibitors; VDR-SRC2-3 peptide fluorescence polarization, 2 h; Vitamin D3 receptor (Homo sapiens), P11473; 400,000 compounds, 0.93% hits; also: potency is read from the fitted curve at half-maximal effect
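The screen uses fluorescence polarization to detect compounds that interfere with recruitment of the SRC2-3 coactivator peptide to VDR; plates are read after 2 h at room temperature.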
* hit, by the source's call; ? = inconclusive; · = no result shown; ! = not confirmed by another sample. An excerpt weighted towards active compounds, which were near 3.2% of everything screened. Unless noted, calls follow the shape of the dose curve; as a rule, active = well fitted curve in the direction sought with a large enough effect; inconclusive = small, poorly fitted or top-dose-only effect, or another doubt; inactive = no such curve, though single readings can be large; an effect the other way counts as inactive or inconclusive. Unless noted, % is scaled to controls: 0 for no effect and ±100 for the full control effect.

SMILES	USP1 inh	USP2a inh	PLK1 PBD inh	GALK inhibitor	Coupling enz	VDR inhibitor
Cc1ccc(C)c(-c2[nH]c3c(c2-c2c(-n4cccc4)n(C)c(=O)n(C)c2=O)c(=O)n(C)c(=O)n3C)c1	-8%	·	·	·	·	9%
CCn1cc(/C=C(\NC(=O)c2ccc(OC)c(OC)c2)C(=O)N2CCOCC2)c2ccccc21	-22%	0%	27µM*	-4%	3	-25%
Cc1cccc(OCC(=O)Nc2nc3ccc([N+](=O)[O-])cc3s2)c1	-4%	0%	-3%	4%	5	16%
Cc1cccc(/N=C2/NC(=O)C(Cc3ccccc3)S2)n1 (stereo unspecified)	-9%	2%	30µM*	-1%	1	?
COCCNC(=O)c1ccc(N2CCCCC2)c(NS(=O)(=O)c2ccc(C)cc2)c1	-4%	-7%	-10%	2%	-14	3%
CC1(C)CC(=O)C(C=NCCN2CCN(C3CC(=O)N(c4ccc(Br)cc4)C3=O)CC2)=C(O)C1 (stereo unspecified)	?	2%	27µM*	2%	-1	-3%
CCN(CC)c1ccc(/C=C/c2ccc3ccc(OC)cc3[n+]2CC)cc1	-3%	0%	-6%	-7%	4	11%
NS(=O)(=O)c1ccc(CCNC(=O)c2cc3ccccc3oc2=O)cc1	-14%	-1%	-9%	0%	0	-1%
COc1ccc(C(=S)N2CCN(C)CC2)cc1	-15%	-1%	27µM*	-1%	4	-1%
O=C1c2ccccc2-c2cccc(NS(=O)(=O)c3ccc(C(F)(F)F)cc3)c21	28µM*	1%	14%	-3%	1	8%
Cc1c(C(=O)N2CCCCC2)c(S(=O)(=O)NCc2ccccc2Cl)c(C)n1C	-20%	1%	27µM*	-1%	3	?
Cc1nnc(SCC2=C(C(=O)O)N3C(=O)C(NC(=O)COc4ccc(F)cc4)C3SC2)s1 (stereo unspecified)	-20%	0%	?	·	·	79µM*
O=C(NC(Cc1c[nH]c2ccccc12)C(=O)N/N=C/c1cccc2ccccc12)c1cccs1 (stereo unspecified)	-13%	0%	-11%	0%	0	5%
CSCC[C@H](NC(=O)N1CCn2c1nc1ccccc12)C(=O)NCc1ccco1	-9%	2%	27µM*	-3%	0	-16%
COc1ccc(CCNC(=O)CSc2nnnn2-c2ccc(OC)c(OC)c2)cc1OC	-13%	5%	13µM*	-4%	4	11%
C=C(CN(C)C)C(=O)c1ccc(C)cc1C	-24%	·	2.7µM*	·	·	18µM*
Cc1c(C(=O)N(C)c2ccccc2)oc2c1C(O)CC(C)(C)C2 (stereo unspecified)	-15%	4%	4%	-2%	·	17%
CCCN(CCC)CCCNC(=O)C(NS(=O)(=O)c1ccc2c(c1)CCC(=O)N2)c1ccccc1 (stereo unspecified)	-16%	3%	-15%	0%	0	-4%
NS(=O)(=O)c1ccc(CNC(=O)CCCSc2ccccc2)cc1	-12%	0%	30µM*	0%	0	-7%
O=C(C[C@@H]1C[C@@H]2c3cc(NC(=O)C4CCC4)ccc3O[C@@H]2[C@@H](CO)O1)NCc1ccc(Cl)cc1	-21%	·	-4%	·	·	·
Cc1c(Cl)cccc1Nc1nn2c(=O)c3ccccc3nc2s1	-4%	·	·	·	·	-5%
N#Cc1c(NC(=O)c2ccccc2)sc2c1CCCCC2	0%	5%	-7%	-12%	-4	3%
COc1cc2ccc(=O)oc2c(OC)c1OC	·	·	·	·	1	1%
OC1(c2cccc(F)c2)CCN(Cc2ccncc2)CC1	-9%	0%	-10%	4%	1	-6%
Brc1ccc(N=Cc2ccccn2)cc1	-14%	5%	-5%	·	-1	-13%
SMILES	USP1 inh	USP2a inh	PLK1 PBD inh	GALK inhibitor	Coupling enz	VDR inhibitor
CCOC(=O)c1oc2cccc(OCC(O)CNC(C)C)c2c1C (stereo unspecified)	4%	2%	-14%	-4%	-76*	-4%
CCOc1ccc(NC(=O)c2nc(S(=O)(=O)Cc3ccccc3F)ncc2Cl)cc1	3%	·	·	·	·	?
O=C(O)c1ccc(N2CC3CC(C2)c2cccc(=O)n2C3)c(NC(=S)Nc2ccc(Br)cc2)c1 (stereo unspecified)	-29%	-5%	19µM*	1%	-3	?
c1cnc2c(c1)ccc1cccnc12	-11%	1%	-27%	0%	-66*!	-1%
CN(C)c1nc(N)c2nccnc2n1	5%	·	-14%	·	·	-10%
COc1ccc2cc(Br)ccc2c1CC(=O)N(C)C	-17%	-22%	-3%	5%	1	0%
COc1ccccc1-c1cncnc1Nc1ccccc1	·	·	·	·	0	28µM*
CCOC(=O)c1c(NC(=O)c2cc(-c3ccc(OC)c(OC)c3)on2)sc(C)c1C	-21%	·	·	·	·	-8%
O=C(O)CN1C(=O)/C(=C\c2cccc(OCc3ccc(F)cc3)c2)SC1=S	?	-11%	27µM*	·	15	45µM*
COc1ccccc1N1CCN(C(=O)C2=CC=CN3CCS(=O)(=O)N=C23)CC1	-16%	-2%	-1%	·	·	-26%
O=C(O[C@@H]1Cc2c(O)cc(O)cc2O[C@@H]1c1cc(O)c(O)c(O)c1)c1cc(O)c(O)c(O)c1	·	0%	·	10µM*	-6	·
CCOC(=O)CCNCc1ccc(OC)c(OC)c1	-24%	-1%	24µM*	-1%	3	?
COc1cccc(CC2(CO)CCCN(Cc3ccc(-c4ccco4)cc3)C2)c1 (stereo unspecified)	-11%	6%	8.4µM*	0%	2	?
CN(C)/C=C/C(=O)C(F)(F)F	-8%	2%	6%	1%	2	-1%
O=C(NC(=S)N1CCOCC1)C12CC3CCC(CC(C3)C1)C2	-19%	4%	-1%	1%	4	-9%
COC(=O)[C@@]1(Cc2ccc(OC)cc2)[C@@H]2C(=CC(=O)[C@H]2CC(=O)C(=O)N2CCCC2)CN1C(=O)c1ccccc1	-14%	10%	-7%	·	-4	89µM*
CC(C)CCNC(=O)c1cc(S(=O)(=O)N2CCc3ccccc32)cn1C	-10%	0%	1%	·	2	2%
C[C@H]1O[C@@H](n2cnc3c(N)ncnc32)C[C@@H]1OP(=O)(O)OP(=O)(O)OP(=O)(O)O	·	·	·	·	5	-4%
COc1ccc(-n2nnc3c(SC(C(C)=O)C(=O)N(C)C)ncnc32)cc1 (stereo unspecified)	-19%	3%	24µM*	4%	·	7.1µM*
O=C(CN(C(=O)CCC(=O)Nc1nccs1)c1ccc(F)c(Cl)c1)NCC1CCCO1 (stereo unspecified)	-19%	1%	4%	-1%	-1	0%
